About 83,000 compounds went through this panel and 20% of them were active in at least one assay; those are over-represented in the sample as a whole.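 96-well plates, one dose, 48 hours. Percent growth reported; active if below 10.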 Calls of active or inactive are those of the source.
Experiments:
Assay in all cases: NCI-60 one-dose screen, 48 h (100 = growth as untreated, 0 = no growth, -100 = all killed)
Settings in all cases: 10 µM unless noted
[1] = test system: DU-145 prostate
[2] = test system: K-562 leukemia
[3] = test system: MALME-3M melanoma
[4] = test system: MDA-MB-231 breast
[5] = test system: RXF 393 renal
[6] = test system: SF-268 CNS
[7] = test system: SF-295 CNS
[8] = test system: SF-539 CNS
[9] = test system: UACC-257 melanoma
[10] = test system: M14 melanoma
[11] = test system: HCT-15 colon
[12] = test system: HT29 colon
[13] = test system: SNB-75 CNS
[14] = test system: SNB-19 CNS
[15] = test system: U251 CNS
[16] = test system: PC-3 prostate
[17] = test system: SK-MEL-5 melanoma
[18] = test system: UACC-62 melanoma
[19] = test system: LOX IMVI melanoma
[20] = test system: SK-MEL-28 melanoma

Measured: growth

CCN(CC)CCS(=O)(=O)CCNc1ccnc2cc(Cl)ccc12
active: [1] -24% | [2] 7.87% | [3] 1.04% | [4] -2.95% | [5] -17.2% | [6] 4.55% | [8] -2.68% | [10] -10.5% | [12] -21.1% | [13] 9.48% | [15] -4.39%
inactive: [7] 25.9% | [9] 59% | [11] 10.1% | [14] 70% | [16] 33% | [17] 29.5% | [18] 29.7% | [19] 11.3% | [20] 49.5%

COc1ccc(/C=C/C(=C/c2c(O)[nH]c3cc(Br)ccc23)N=O)cc1
inactive: [1] 114% | [2] 89.1% | [3] 95.4% | [4] 101% | [5] 130% | [6] 107% | [7] 107% | [8] 99.4% | [9] 114% | [10] 115% | [11] 113% | [12] 114% | [13] 113% | [14] 109% | [15] 105% | [16] 104% | [17] 103% | [18] 102% | [19] 90.8% | [20] 120%

O=C(CSc1nccc(Nc2ccc(S(=O)(=O)Nc3ccccn3)cc2)n1)c1ccc(Cl)cc1
inactive: [1] 103% | [2] 86.6% | [3] 112% | [4] 85.8% | [5] 106% | [6] 95.1% | [7] 98.2% | [8] 95.3% | [9] 91.3% | [10] 107% | [11] 99.9% | [12] 107% | [13] 101% | [14] 97.1% | [15] 93.9% | [16] 84.3% | [17] 70.8% | [18] 82.4% | [19] 87.6% | [20] 118%

Brc1ccc2c(c1)CN(C1CCCCC1)CO2
inactive: [1] 111% | [2] 89.7% | [3] 115% | [4] 102% | [5] 107% | [6] 96.4% | [7] 104% | [8] 98.2% | [9] 120% | [10] 105% | [11] 104% | [12] 103% | [13] 82.2% | [14] 103% | [15] 108% | [16] 91.6% | [17] 104% | [18] 105% | [19] 95.1% | [20] 118%

CC(C)[N+](C)(C)CC(O)COc1cccc2ccccc12 (stereo not given)
inactive: [1] 106% | [2] 106% | [3] 103% | [4] 103% | [5] 115% | [6] 94% | [7] 104% | [8] 96% | [9] 90.4% | [10] 107% | [11] 97.1% | [12] 111% | [13] 109% | [14] 103% | [15] 101% | [16] 92.2% | [17] 107% | [18] 101% | [19] 93.2% | [20] 113%

C=C(C)[C@@H]1CC[C@]2(COC(=O)c3ccccc3C(=O)O)CC[C@]3(C)[C@H](CC[C@@H]4[C@@]5(C)CC[C@H](OC(=O)c6ccccc6C(=O)O)C(C)(C)[C@@H]5CC[C@]43C)[C@@H]12
active: [4] -26.2% [100 µM] | [5] -21.9% [100 µM] | [13] -20.7% [100 µM] | [14] 4.01% [100 µM] | [15] 4.32% [100 µM] | [18] -18.7% [100 µM]
inactive: [1] 29.7% [100 µM] | [2] 44.7% [100 µM] | [3] 30.7% [100 µM] | [6] 18% [100 µM] | [7] 10.2% [100 µM] | [8] 10.6% [100 µM] | [9] 92.9% [100 µM] | [10] 29.6% [100 µM] | [11] 18.1% [100 µM] | [12] 64.3% [100 µM] | [16] 16.2% [100 µM] | [17] 11.9% [100 µM] | [19] 11.2% [100 µM] | [20] 31.3% [100 µM]

O=C(Nc1ccc(Cl)c(C(F)(F)F)c1)Nc1ccc(-c2cccnc2)cc1N1CCC(CO)CC1
inactive: [1] 53.2% | [2] 15.1% | [3] 43.1% | [5] 26.2% | [6] 47.6% | [7] 17.8% | [8] 18.9% | [9] 40.2% | [10] 24.1% | [11] 14.8% | [13] 85.4% | [14] 29.1% | [15] 21% | [16] 12.4% | [17] 11.3% | [18] 37% | [19] 26.6% | [20] 32.3%
active: [4] -17.5% | [12] 9.16%

COc1ccc2nc3c(cc2c1)C(=O)CC(c1ccccc1)C3 (stereo not given)
inactive: [2] 13.2% | [3] 47.7% | [4] 54.6% | [6] 53.9% | [7] 31% | [9] 82.9% | [11] 24.8% | [14] 34.3% | [15] 45% | [16] 28.8% | [17] 30.2% | [18] 36.9% | [19] 36.1% | [20] 54.6%
active: [1] 1.12% | [5] -2.76% | [8] 7.92% | [10] 9.28% | [12] 9.97% | [13] -9.09%

O=[N+]([O-])c1ccc(O)c(-c2nc3ccccc3s2)c1
inactive: [1] 86.8% | [2] 52.7% | [3] 44.7% | [4] 75.3% | [5] 107% | [6] 76.1% | [7] 53.9% | [8] 99% | [9] 83.5% | [10] 83.2% | [11] 89% | [12] 96.6% | [13] 86.9% | [14] 64.1% | [15] 71.6% | [16] 70.6% | [17] 25.3% | [18] 41.3% | [19] 61% | [20] 64.3%

O=C(Nc1cccc2ccccc12)c1cc2ccccc2cc1O
active: [3] -12.3% | [4] -22.1% | [7] 6.2% | [9] 5.69% | [15] 8.21% | [16] 2.08% | [17] -57.3%
inactive: [1] 25.7% | [2] 14.7% | [5] 22.7% | [6] 23.8% | [8] 17.7% | [10] 32.2% | [11] 19.1% | [12] 68.9% | [13] 12.8% | [14] 22.9% | [18] 17.4% | [19] 13.7% | [20] 45.7%

C#C[C@]1(O)CC[C@H]2[C@@H]3CC=C4c5nc(Nc6ncccn6)sc5CC[C@]4(C)[C@H]3CC[C@@]21C
inactive: [1] 61.1% | [2] 33.8% | [3] 47.6% | [4] 34.2% | [6] 29.5% | [10] 43.8% | [11] 33.1% | [12] 55.4% | [14] 64.8% | [15] 21.9% | [16] 32.1% | [17] 68.1% | [19] 26.9%
active: [5] -59.1% | [7] -66.2% | [8] -50.1% | [9] -16% | [13] -7.12% | [18] 1.81% | [20] -41.4%

CCN(CC)c1cc(N)c(Cc2c(N)cc(N(CC)CC)cc2Cl)c(Cl)c1
active: [13] 8.86% | [17] -27.8%
inactive: [1] 67.4% | [2] 19.2% | [3] 44.6% | [4] 48.5% | [5] 63.7% | [6] 36.6% | [7] 31.8% | [8] 44.2% | [9] 12.4% | [10] 52.5% | [11] 91.7% | [12] 27.6% | [14] 35.1% | [15] 21.6% | [16] 38.4% | [18] 47.5% | [19] 37.7% | [20] 53.2%

O=C(Nc1cc(F)cc2cccnc12)c1cnc(N2CCNCC2)cn1
inactive: [1] 75.2% | [2] 19.8% | [3] 59.6% | [4] 71.8% | [5] 54.1% | [6] 77.4% | [7] 89.3% | [8] 85.5% | [9] 88% | [10] 86.1% | [11] 40.5% | [12] 36.8% | [13] 82.7% | [14] 87.7% | [15] 63.6% | [16] 63% | [17] 91.1% | [18] 101% | [19] 65.8% | [20] 97.4%

CSc1nc2c(c(=O)n1C)C1(C(=O)N(Cc3ccccc3)c3ccccc31)c1c(nc(SC)n(C)c1=O)N2
inactive: [1] 92.7% | [2] 89.8% | [3] 94% | [4] 77.6% | [5] 88.3% | [6] 97.2% | [7] 85.3% | [8] 106% | [9] 75.1% | [10] 99.7% | [11] 84% | [12] 86.2% | [13] 99% | [14] 91.5% | [15] 77.5% | [16] 44.9% | [17] 93% | [18] 93.6% | [19] 101% | [20] 104%

Source: PubChem BioAssay (NCI)
